PTAP-TSG101 blk = qHTS Validation Assay for Inhibitors of HIV-1 Budding by Blocking the Interaction of PTAP/TSG101: Sytravon Library Screen; Potency, µM (series often up to 115 µM), most hits filed as inhibitors; Fluorescence polarization, FITC-PTAP peptide/Tsg101, 20 min; 44,000 tested, under 10 active; note: potency is the fitted concentration of half-maximal effect; 0% is about no effect
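Fluorescence polarization: Tsg101 binding domain (10 uM final) in 10 mM HEPES pH 7.5, 0.15 M NaCl, 0.01% Tween 20, 3 mM EDTA, 0.1 mM TCEP; compounds pinned; FITC-PTAP peptide 50 nM final; 20 min, r.t.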
GALK inhibitor = qHTS Assay for Inhibitors of Human Galactokinase (GALK): NCGC Sytravon Library Screen. Potency, µM (highest dose often 57.5 µM), for the others: top-dose activity, negative = inhibition, most hits filed as inhibitors. recombinant GALK, Kinase-Glo ATP luminescence, 1 h. P51570. 44,000 tested, under 10 active;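 note: plate controls were full GALK reaction for no effect and reaction lacking GALK for full effect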
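Reactions with and without enzyme served as controls. GALK at 5 nM phosphorylates 100 uM galactose using 35 uM ATP (HEPES pH 8.0, Mg2+) for 1 h at RT, with luminescence read 10 min after adding Kinase-Glo Plus.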
B2AR arrestin ag = qHTS assay of beta-arrestin-biased ligands of beta2-adrenergic receptor: NCGC Sytravon Library Screen; Beta-2 adrenergic receptor (Homo sapiens), P07550; HTLA Tango cells, beta-arrestin recruitment, luciferase luminescence, 18 h; Potency, µM (doses to about 46.1 µM), most hits filed as activators; 44,000 tested, under 10 active; AID 1347077, 2019;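 note: potency is the fitted concentration of half-maximal effect; 0% = DMSO and full agonism = EC100 isoproterenol or metaproterenol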
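Tango cells (recombinant beta2-AR, beta-arrestin, tTA-driven luciferase), 1500/well in DMEM 1% FBS, treated 18 h at 37 °C with compounds up to 46 µM; luciferin mix added, luminescence read after 15 min; %activity curves fitted and curve-classed.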
GALC G270D act = A Novel Cell-Based Assay to Identify Small Molecules for B -Galactocerebrosidase | 145M-Twi-hGALC-G270D cells (Twitcher mouse brain line with human GALC G270D), HMU-beta-Gal fluorescence, 48 h | hit rate 0.1% among 45,000 | P54803 | AID 1159614, 2016 | Potency, µM (doses to about 57.5 µM), hits mostly activators; note: potency is the fitted concentration of half-maximal effect; 0% is about no effect; nearly all actives have a fitted effect of over 65% in size
Target sequence (P54803 whole entry G286D): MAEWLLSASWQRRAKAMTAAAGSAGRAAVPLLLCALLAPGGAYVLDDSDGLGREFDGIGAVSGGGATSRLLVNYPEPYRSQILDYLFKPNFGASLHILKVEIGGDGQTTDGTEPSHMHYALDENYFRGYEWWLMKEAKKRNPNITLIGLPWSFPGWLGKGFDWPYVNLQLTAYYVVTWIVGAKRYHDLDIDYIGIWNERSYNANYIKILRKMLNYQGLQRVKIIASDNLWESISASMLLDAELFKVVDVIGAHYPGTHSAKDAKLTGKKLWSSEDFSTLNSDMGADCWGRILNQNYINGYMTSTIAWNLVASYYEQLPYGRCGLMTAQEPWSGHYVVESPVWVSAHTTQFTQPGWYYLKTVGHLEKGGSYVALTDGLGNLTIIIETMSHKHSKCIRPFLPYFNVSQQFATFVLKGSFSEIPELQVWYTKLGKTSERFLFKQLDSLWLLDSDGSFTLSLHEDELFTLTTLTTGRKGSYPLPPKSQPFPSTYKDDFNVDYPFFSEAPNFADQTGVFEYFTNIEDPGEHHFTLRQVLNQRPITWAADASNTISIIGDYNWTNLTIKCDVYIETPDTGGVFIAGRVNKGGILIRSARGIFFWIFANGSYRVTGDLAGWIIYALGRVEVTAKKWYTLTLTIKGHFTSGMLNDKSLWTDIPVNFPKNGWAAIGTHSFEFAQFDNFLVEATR
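Fluorogenic HMU-b-Gal hydrolysis (0.1 mM final, pH 5.2 citrate-phosphate with 1 mg/mL sodium taurocholate; carbonate stop buffer) measures mutant GALC activity after compound treatment of live 145M-Twi Twitcher brain cells stably carrying human GALC-G270D, with wild-type GALC line alongside; activation sought.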
Starred values were filed as active, the others as inactive; i = inactive; · = no result shown. The entries come from a sample that favours hits as a whole. Calls come from the whole dose curve; as a rule, active = well fitted curve in the direction sought with a large enough effect; inconclusive = small, poorly fitted or top-dose-only effect, or another doubt; inactive = no such curve, though single readings can be large; an effect the other way counts as inactive or inconclusive.

SMILES	PTAP-TSG101 blk	GALK inhibitor	B2AR arrestin ag	GALC G270D act
COc1cccc(/C=C/c2nc(C#N)c(N(C)Cc3ccccc3)o2)c1	i	3%	i	25µM*
CC(C)(C)C1CCC(CC2=C(O)c3ccccc3C(=O)C2=O)CC1 (stereo not drawn)	·	·	·	i
CCN(CC)c1ccc(C(=C2C=CC(=[N+](CC)CC)C=C2)c2cc(S(=O)(=O)O)ccc2S(=O)(=O)[O-])cc1	·	·	·	i
CCOc1ncc(F)c(=O)[nH]1	·	·	·	i
CCc1cccc2c(CCO)c[nH]c12	·	·	·	i
CCCn1c(=N)c(C(=O)NC2CCCC2)cc2c(=O)n3cccc(C)c3nc21	i	0%	i	i
COc1cccc(/C=C/c2nc(C#N)c(N3CCC(C(N)=O)CC3)o2)c1	i	-4%	i	25µM*
CCO[C@H](Cc1ccc(OCCc2ccc(OS(C)(=O)=O)cc2)cc1)C(=O)O	·	·	·	i
COc1cccc(/C=C/c2nc(C#N)c(NCCc3ccccc3)o2)c1	i	3%	i	i
C[C@@H]1CCN(C(=O)[C@H](CCCN=C(N)N)NS(=O)(=O)c2cccc3c2NC[C@H](C)C3)[C@@H](C(=O)O)C1	·	·	·	i
COc1ccc(/C(C)=C/C(=O)O)c(OC)c1	·	·	·	i
O=C(O)c1ccccc1NCCc1ccccc1	·	·	·	i
Cc1cccn2c(=O)c3cc(C(=O)NC(C)c4ccccc4)c(=N)n(CCOCCO)c3nc12 (stereo not drawn)	i	1%	i	i
Cc1cccc(OCC(O)CNC(C)(C)C)c1C (stereo not drawn)	·	·	·	i
Cc1c(-c2ccccc2)c(=O)oc2c(CN3CCN(C)CC3)c(O)ccc12	i	1%	i	4.5µM*
CCOC(=O)c1ccc(O)c(O)c1	·	·	·	i
Nc1cc(C(F)(F)F)ccc1S	·	·	·	i
N#CSCC(=O)O	·	·	·	i
CCCCC(O)/C=C(C)/C=C/C=C/C(=O)N1CCCC1=O (stereo not drawn)	·	·	·	i
Cc1ccccc1C(=O)Nc1ccc(C(=O)N2CCCC(O)c3cc(Cl)ccc32)c(C)c1 (stereo not drawn)	·	·	·	i
NS(=O)(=O)c1cc(C(=O)NN2C[C@H]3[C@H]4CCC(C4)[C@H]3C2)ccc1Cl	·	·	·	i
CC(CC1c2ccccc2CCc2ccccc21)CN(C)C (stereo not drawn)	·	·	·	i
C[C@H]1C[C@H](O)c2ccsc2S1(=O)=O	·	·	·	i
Nc1nc(=O)n([C@@H]2O[C@H](CO)[C@@H](O)[C@@H]2F)cc1I	·	·	·	i
COc1cc(C=C2CCC/C(=C\c3ccc(O)c(OC)c3)C2=O)ccc1O	·	·	·	i
SMILES	PTAP-TSG101 blk	GALK inhibitor	B2AR arrestin ag	GALC G270D act
O=C(O)[C@H](O)[C@@H](O)[C@H](O[C@@H]1O[C@H](CO)[C@H](O)[C@H](O)[C@H]1O)[C@H](O)CO	·	·	·	i
CC[C@@H]([C@H](C)O)n1ncn(-c2ccc(N3CCN(c4ccc(OC[C@@H]5CO[C@@](Cn6cncn6)(c6ccc(F)cc6F)C5)cc4)CC3)cc2)c1=O	·	·	·	i
NC(=O)C1(N2CCCCC2)CCN(CCCN2c3ccccc3CCc3ccc(Cl)cc32)CC1	·	·	·	i
COc1ccc2cc1Oc1cc3c(cc1OC)CC[N+](C)(C)[C@H]3Cc1ccc(cc1)Oc1c(OC)c(OC)cc3c1[C@@H](C2)[N+](C)(C)CC3	·	·	·	i
CC(C)C(=O)Nc1cccc(C(F)(F)F)c1	·	·	·	i
CC1c2ccccc2CN1NC(=O)c1ccc(Cl)c(S(N)(=O)=O)c1 (stereo not drawn)	·	·	·	i
Cc1ccccc1C(=O)N1CC/C(=N\OS(=O)(=O)O)c2ccc(Cl)cc21	·	·	·	i
CC(C)NCCCC1(C(N)=O)c2ccccc2-c2ccccc21	·	·	·	i
C#CC(C)(CC)OC(=O)c1ccccc1C(=O)O (stereo not drawn)	·	·	·	i
Nc1c(I)cc(I)c(C(=O)N(CCC(=O)O)c2ccccc2)c1I	·	·	·	i
Cc1cc2c(cc1CC(=O)c1sccc1S(=O)(=O)Nc1onc(C)c1Cl)OCO2	·	·	·	i
CCCC(CCC)(C(=O)OCC)C(=O)OCC	·	·	·	i
CCCCCCCCCCCCOCCO	·	·	·	i
CCc1ccc(NC(=O)Cn2c(=O)c(CNc3ccccc3)cc3cc(OC)c(OC)cc32)cc1	i	8%	i	i
CN(C)CCN(Cc1ccsc1)c1ccccn1	·	·	·	i
